Laboratory results published in PubChem BioAssay AID624296 (National Center for Advancing Translational Sciences (NCATS), 2012).
The campaign covered roughly 350,000 compounds. About 9,900 (2.8%) were called active. Inconclusive results (about 15%) are left out. Calls come from the whole dose curve; as a rule, active = well fitted activation curve with a large enough effect; inconclusive = small, poorly fitted or top-dose-only effect; inactive = no such curve, though single readings can be large or run the other way. What follows is part of a selection rich in actives, with near analogues and random picks from the rest. Where a call stands in place of a potency, no number is given.

Experiment: A quantitative high throughput screen for small molecules that induce DNA re-replication in MCF 10a normal breast cells. Note: nearly all actives have a fitted effect of over 50% in size.
Details: MCF 10A DNA re-replication, Hoechst nuclear intensity, 48 h; series mostly up to 46.1 µM
Potency is the fitted concentration of half-maximal effect.

Structure (SMILES) | Potency
Cc1ccc(S(=O)(=O)N2CCN(C(=O)CN3C(=O)NC(C)(c4ccc(Cl)cc4)C3=O)CC2)c(C)c1 (configuration not stated) | inactive
COc1ccc(S(=O)(=O)N2CCCCC2)cc1NC(=O)COc1ccccc1 | inactive
CCCCN(C(=O)c1nn(C)c(=O)c2ccccc12)c1c(N)n(CCC)c(=O)[nH]c1=O | inactive
COC(=O)c1c(NC(=O)CCCC(=O)O)sc2c1CCCCC2 | inactive
Cc1ccc(Nc2nnc(SC(C)C(=O)NC3CC3)s2)cc1 (configuration not stated) | inactive
O=C(C1CC(=O)N(C2CCCC2)C1)N1CCN(c2cccc(C(F)(F)F)c2)CC1 (configuration not stated) | inactive
CC[C@]12c3[nH]c4cc(CCC(=O)N(C)C)ccc4c3CCN1C(=O)[C@@H](CC(=O)NCCCN(C)C)C[C@@H]2C(=O)N1CCN(C(=O)c2ccco2)CC1 | inactive
Cc1cnc(NC(=O)CSc2nnc(-c3ccc(Cl)cc3Cl)n2N)s1 | inactive
COc1cc(COCC(O)CN2CCN(Cc3ccc4c(c3)OCO4)CC2)cc(OC)c1OC (configuration not stated) | inactive
O=S(=O)(NCCCCCCNS(=O)(=O)c1c(F)cccc1F)c1ccc2c(c1)OCCO2 | inactive
COc1cc(CC(=O)Nc2nc(-c3ccc(F)c(F)c3)cs2)cc(OC)c1OC | inactive
Cc1occc1-c1nnc(SCC(=O)NC2(C#N)CCCC2)n1C | inactive
CSc1ncccc1C(=O)Nc1ccc2c(c1)OCO2 | inactive
O=C(NCc1ccccc1CN1CCCC1)c1cccc(S(=O)(=O)Nc2ccc(F)cc2)c1 | inactive
CCOC(=O)C1=C(c2ccc(OC)cc2)C(=O)c2ccccc2C1=O | 2.91 µM (active)
O=C(Cc1cccc2ccccc12)Nc1ccc2oc(-c3ccccc3)nc2c1 | inactive
CCOC(=O)c1ccc(NC(=O)C2CC(=O)N(c3ccc4c(c3)OCCO4)C2)cc1 (configuration not stated) | inactive
C=CCN1C=C(C(=O)c2ccccc2)C(=O)CC1 | inactive
O=C(CSc1nc2ccccc2c(=O)n1Cc1ccc(F)cc1)NCC1CCCO1 (configuration not stated) | inactive
COc1ccc(N/C=C(\C2OC(=O)c3ccccc32)[N+](=O)[O-])cc1 (configuration not stated) | inactive
Cc1ccc(C(=O)Nc2ccn(C)n2)cc1 | inactive
O=C(OCCOc1ccccc1F)c1cc(S(=O)(=O)N2CCOCC2)ccc1F | inactive
O=C(Nc1sc2c(c1C(=O)O)CCC2)c1ccccc1F | inactive
COc1ccc(C(=O)N(C)Cc2ccc(OC)c(OC)c2OC)cc1S(=O)(=O)N1CCOCC1 | inactive
COc1cc(NS(=O)(=O)c2ccc(N/C=C(\C=O)c3nc4cc(Cl)ccc4o3)cc2)nc(OC)n1 | 20.6 µM (active)

Structure (SMILES) | Potency
O=C(Cn1cc(/C=N/NC(=O)c2cccc(C(F)(F)F)c2)c2ccccc21)Nc1ccc(F)cc1 | 20.6 µM (active)
CCn1c(/C=C/c2ccc([N+](=O)[O-])o2)nc2ccccc2c1=O | 20.6 µM (active)
O=C(Nc1ccc(C(F)(F)F)cc1)c1cccc(-n2cnnn2)c1 | inactive
CC(C)c1nnc(NC(=O)C2CCCN2S(=O)(=O)c2ccc(Cl)cc2)s1 (configuration not stated) | inactive
C/C(=N\NC(=O)c1ccccc1F)c1ccccn1 | 23.1 µM (active)
Cc1ccc(S(=O)(=O)NC2CCCCCC2)cc1 | inactive
O=C1NCC(Nc2ccccc2)C(=O)N1 (configuration not stated) | inactive
CC(C)CN1CC(C)C(=O)N(c2ccccc2)C1=S (configuration not stated) | inactive
Cc1ccc(NC(=O)CN(C)C(=O)c2cccc(S(=O)(=O)N3CCCC3)c2)cc1 | inactive
NC(N)=N/N=C/c1ccc(Cl)c([N+](=O)[O-])c1 | inactive
CCOC(=O)C1CCCN(C(=O)C2CCN(S(=O)(=O)c3ccc(Cl)c(C(F)(F)F)c3)CC2)C1 (configuration not stated) | inactive
NC(=S)N/N=C/c1ccc([N+](=O)[O-])cc1 | inactive
CN(C(=O)COC(=O)c1cc(=O)[nH]c2ccccc12)C1CCCCC1 | inactive
COc1ccccc1CSc1nc2ccccc2[nH]1 | 8.2 µM (active)
COc1ccc(CNc2c(CO)cnc3c2cnn3C)cc1 | 14.6 µM (active)
CCC(=O)c1ccc(OCC(=O)N(CC)CC2COc3ccccc3O2)cc1 (configuration not stated) | inactive
CC1CCN(C(=O)c2cc3nc(C4CC4)cc(C(F)(F)F)n3n2)CC1 | inactive
CCN(CC)CCCC(C)n1c2nc(=O)[nH]c(=O)c-2nc2cc(Cl)ccc21 (configuration not stated) | inactive
COc1ccc(C2=NOC(C(=O)NCc3ccco3)C2)cc1OC (configuration not stated) | 4.61 µM (active)
CCC(C)c1ccc(NC(=O)COC(=O)C2CCCC2)cc1 (configuration not stated) | inactive
COc1ccc(NC(C)=O)cc1NC(=O)CN1CCN(c2ccccn2)CC1 | inactive
CCN(CC(=O)Nc1ccccc1C(=O)NC1CC1)Cc1cccs1 | inactive
Cc1nc2cc(C(F)(F)F)ccc2n1CCNc1nc(-c2cc(Cl)c(N)c(Cl)c2)cs1 | 23.1 µM (active)
COc1ccc(CCNc2nc(-c3cccc(NC(C)=O)c3)cs2)cc1OC | inactive
S=c1[nH]nc(-c2ccc(Cl)cc2)n1CC1CCCO1 (configuration not stated) | inactive

Structure (SMILES) | Potency
COCC(=O)N=Nc1c(O)[nH]c2ccccc12 | inactive
Cc1ccc(OCC(=O)N2CCN(S(=O)(=O)c3ccc(Cl)s3)CC2)cc1C | inactive
COc1ccccc1C(=O)OCC(=O)Nc1cccc(S(=O)(=O)NC2=NCCCCC2)c1 | 18.4 µM (active)
O=C(COC(=O)c1ccccn1)Nc1cccc2ccccc12 | inactive
Cc1ccc(S(=O)(=O)n2oc(=O)c(C3CCCCC3)c2N)cc1 | inactive
Cc1ccc(S(=O)(=O)N2CCN(C(=O)COC(=O)CNC(=O)c3ccc(C(C)(C)C)cc3)CC2)c(C)c1 | inactive
CCN(CC(=O)Nc1c(F)cccc1F)C(=O)Cc1cccs1 | inactive
COc1ccc(C(=O)Nc2ccc(N3CCC(C)CC3)cc2)cc1Br | inactive
O=C(COC(=O)Cc1ccc([N+](=O)[O-])cc1)NC1CCCCCC1 | inactive
CC(C)(C)OC(=O)N1CCC(NC(=O)c2[nH]cnc2C(=O)N[C@@H](Cc2ccccc2)C(=O)OCc2ccccc2)CC1 | 14.6 µM (active)
CSCCC(NC(=O)COc1ccccc1)C(=O)OCc1ccc(Cl)cc1 (configuration not stated) | inactive
Cc1cc(C)c(S(=O)(=O)c2ccccc2)c(OC(=O)c2c(F)cccc2Cl)n1 | 16.4 µM (active)
COc1cccc(C2=CC(=O)C[C@H](c3ccc(OC)c(OC)c3)C2)c1 | inactive
Cc1ccc(-n2c(SCC(=O)NCCC3=CCCCC3)nc3n[nH]c(C)c3c2=N)cc1Cl | 16.4 µM (active)
Cc1cccn2c(=O)c3cc(C#N)c(=NC(=O)c4cccnc4)n(CC4CCCO4)c3nc12 (configuration not stated) | 13 µM (active)
CCN(CC(=O)Nc1ccccc1OC)C(=O)CC1CC2CCC1C2 (configuration not stated) | inactive
COC(=O)[C@]1(CC(C)C)N[C@H](c2ccc(SC3CCCCC3)cc2)[C@@H]2C(=O)N(C)C(=O)[C@@H]21 | inactive
CCN(C[C@H]1N[C@@](CC)(C(=O)OC)[C@H]2C(=O)N(C)C(=O)[C@@H]12)C(=O)Nc1ccc(F)cc1 | inactive
O=C(Nc1ccccc1N1CCOCC1)c1ccncc1 | inactive
Cc1ccc(S(=O)(=O)N2CCN(C(=O)c3cc(S(=O)(=O)N4CCOCC4)ccc3F)CC2)cc1 | inactive
COc1ccc(CCNC(=O)Cc2ccc(C)cc2)cc1OC | inactive
CCC1(C)NC(=O)N(CC(=O)N2CCN(c3cccc(Cl)c3)CC2)C1=O (configuration not stated) | inactive
COc1cc2c(cc1OC)CN(C(=O)c1cc(=O)c3ccccc3o1)CC2 | 10.3 µM (active)
Cc1ccc(CC(=O)Nc2ccc(S(=O)(=O)N3CCOCC3)cc2)cc1C | inactive
C=CCNC(=O)c1cc2nc(C3CC3)cc(C(F)F)n2n1 | inactive

Structure (SMILES) | Potency
CCOC(=O)C(C)n1cnc2c(nnn2-c2cccc(OC)c2)c1=O (configuration not stated) | inactive
CC1(C)CC(=O)C=C(c2ccc3ncccc3c2)C1 | inactive
COc1ccc(N2C(=O)CNC2=S)cc1 | inactive
O=C(Cn1cnc2c(OCc3ccccc3)ncnc21)NCCCn1ccnc1 | inactive
CCCc1nc(SCC(=O)N2CCCC2)c2c(=O)n(C)c(=O)n(C)c2n1 | inactive
CC1CCN(C(=S)NC(=O)c2ccccc2Br)CC1 | inactive
COc1ccc(S(=O)(=O)N2CCOCC2)cc1NC(=O)CSc1cc(C)ccc1C | inactive
COc1ccc(C(=O)C(C)OC(=O)c2cccc(S(=O)(=O)Nc3c(C)n(C)n(-c4ccccc4)c3=O)c2)cc1 (configuration not stated) | inactive
COc1cccc(CC2(CO)CCCN(Cc3ccc(OC(F)F)cc3)C2)c1 (configuration not stated) | inactive
CC1C(=O)N(Cc2ccccc2)c2ccccc2N1C(=O)c1ccccc1 (configuration not stated) | inactive
CCCN(CC(=O)Nc1ccccc1C)C(=O)c1cc(=O)[nH]c2ccccc12 | inactive
Cc1ccc(Br)c(NS(=O)(=O)c2cccc(C(=O)N3CCNC(=O)C3)c2)c1 | inactive
COc1ccc(CNC(=O)COC(=O)c2c(C)nn(-c3ccccc3)c2C)cc1OC | inactive
CCOC(=O)c1ccccc1NS(=O)(=O)c1ccc(OC)cc1 | 16.4 µM (active)
CCOC(=O)/C(C#N)=C/c1cn(CCC(=O)O)nc1-c1ccc(Br)cc1 | inactive
Cc1cccc(NC(=O)C2CCCN2S(=O)(=O)c2ccc(F)cc2)c1C (configuration not stated) | inactive
CCCOc1ccccc1C1CC(=O)Nc2cc3c(cc21)OCO3 (configuration not stated) | 6.51 µM (active)
CC1O[C@H](OC2C(COC3OC(CO)C(O)[C@H](O)C3O)OC(OC3CC[C@]4(C)C(CC[C@@]5(C)[C@@H]4C=C[C@]46OC[C@@]7(CCC(C)(C)C[C@H]74)C(O)C[C@@]56C)C3(C)C)C(O)C2O)C(O)C(O)C1O (some centres not stated) | inactive
Cc1oc2c(c1C(=O)N1CCOCC1)C(=O)c1ccccc1C2=O | 16.4 µM (active)
Cc1cccc(NC(=O)CSc2nc3[nH]ncc3c(=O)[nH]2)c1 | inactive
O=c1ccc2c(-c3ccccc3S(=O)(=O)O)c3ccc(O)c(O)c3oc-2c1O | inactive
COc1ccc2nc(Nc3nc(-c4ccncc4)cs3)sc2c1 | inactive
